According to PubChem BioAssay (NCI):
About 83,000 compounds went through this panel and 20% of them were active in at least one assay; those are over-represented in the sample as a whole.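 For each line, cells grew in 96-well plates with the test compound present at a single concentration for 48 hours.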 Activity calls are given as the source filed them. Rule for the calls: active = growth percent below 10; inactive = the rest.

tested on: MDA-MB-468 breast; test: NCI-60 one-dose screen, 48 h (100 = growth as untreated, 0 = no growth, -100 = all killed); conditions: 10 µM unless noted

SMILES	growth
CCOC(=O)c1[nH]c(C#N)c(C(=O)OCC)c1C	105% (inactive)
Cc1ccc(-c2nc(/C=C3/C(=O)N(C)c4ccc(F)cc43)c3ccccn23)cc1	101% (inactive)
O=C(/C=C/c1ccc[nH]1)c1ccc(-n2ccc(C(F)(F)F)n2)cc1	90.3% (inactive)
O=C(/C=C/c1sc(Cl)nc1Cl)c1ccc(F)cc1	40.9% (inactive)
COc1ccc(-c2nc(SC)nc(N3CCOCC3)c2C#N)cc1	101% (inactive)
O=C(/C=C/c1cccc(O)c1)c1cccc(-n2cc(-c3ccccc3)[nH]c2=O)c1	73.4% (inactive)
Cc1ccc(-c2c3c(N)c4c(nc3nc3c2c(C)nn3-c2ccccc2)CCC4)cc1	53% (inactive)
C[C@@H]1[C@H]2[C@H](C=C3[C@@H]4CC[C@H]5Cc6nc7c(nc6C[C@]5(C)[C@H]4C[C@@H](O)[C@@]32C)C[C@@H]2CC[C@H]3C4=C[C@@H]5O[C@@]6(CC[C@](C)(CO)O6)[C@@H](C)[C@@]5(O)[C@@]4(C)[C@H](O)C[C@@H]3[C@@]2(C)C7)O[C@]12CCC(C)(C)O2	11.8% (inactive)
O=C1/C(=C/C=C/c2ccco2)SC(=S)N1C1CCCCC1	43.4% (inactive)
COc1cc(C)c(Cc2cnc(N)nc2N)cc1OC	116% (inactive)
O=C(CCCCCCNC(=O)C(O)(O)C(F)(F)F)Nc1ccc(-c2ccccc2)cc1	-10.5% (active)
CC(C)CCCCCOC(=O)c1ccccc1SSc1ccccc1C(=O)OCCCCCC(C)C	109% (inactive)
O=C1OCC2=C1C(c1ccc(Cl)c(Cl)c1)c1cc3c(cc1N2CCO)OCCO3 (stereo not drawn)	23.5% (inactive)
